Test results published in the GenesisPotency data set.
The whole screen tested about 500 compounds, of which about 40 (8%) were called active.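 How the source made its calls: active means mean IC50 below 20 µM in each of the two panels, so potent in both; inactive means the rest.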 Only a sample is shown.

target: T1, Neuropilin-1, Homo sapiens (UniProt O14786); test: NRP-1 b1b2 CendR peptide binding inhibitors, dose response, biochemical, FP and AlphaScreen panel (AID 651650)
T1 sequence (whole entry): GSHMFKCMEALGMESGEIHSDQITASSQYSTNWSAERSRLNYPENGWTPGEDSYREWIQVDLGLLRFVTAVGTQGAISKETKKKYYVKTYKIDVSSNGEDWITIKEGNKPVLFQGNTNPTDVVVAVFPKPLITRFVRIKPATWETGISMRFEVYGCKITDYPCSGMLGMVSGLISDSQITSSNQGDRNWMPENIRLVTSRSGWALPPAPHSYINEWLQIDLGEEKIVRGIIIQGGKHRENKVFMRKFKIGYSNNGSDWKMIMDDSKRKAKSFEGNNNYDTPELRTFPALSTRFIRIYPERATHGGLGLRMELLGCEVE

SMILES | outcome
Cn1c(=O)c2[nH]c(COc3ccccc3)nc2n(C)c1=O | inactive
